39 molecules from the supplement of paper PMC12494721 can be followed below.

Structures can show the parent of a compound that is named as a salt.

The test system of the test is Klebsiella aerogenes DSM 30053. Put plainly: fold change of Histamine concentration vs plate DMSO controls (fold change (ratio)); higher = more amine produced, active = hit call of the paper (significant change in both replicates, either direction). As to conditions: incubation time: 27 h, anaerobic, 37 °C. An outline of the steps: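 Anaerobic mGAM cultures of four gut bacterial strains were grown at 37 °C for 27 h in 80 µL wells, starting at OD 0.1 before 1:1 dilution. Compounds were at 20 µM final (sweeteners 50 µM). Whole cultures were extracted with cold acetonitrile/methanol containing 0.1% formic acid and centrifuged. Amines were quantified by LC–triple-quadrupole MS (dynamic MRM) against external calibration curves and drift-corrected within batch. Each value is the fold change versus plate DMSO controls, averaged over 2 biological replicates.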
For the molecule `CC(=O)OCC(CCn1cnc2cnc(N)nc21)COC(C)=O` [Famciclovir] (20 µM), the “fold change of Histamine concentration” value is 1.15 (inactive).
Turning to `COC(c1ccccc1)(c1ccccc1)[C@H](Oc1nc(C)cc(C)n1)C(=O)O` [Ambrisentan] (20 µM), the “fold change of Histamine concentration” value is 1.07 (inactive).
On to `C[C@H](CCC(=O)O)[C@H]1CC[C@H]2[C@@H]3[C@@H](O)C[C@@H]4C[C@H](O)CC[C@]4(C)[C@H]3CC[C@]12C` [Urosiol] (20 µM), for which the “fold change of Histamine concentration” value was 0.998 (inactive).
For the molecule `C=C(CC)C(=O)c1ccc(OCC(=O)O)c(Cl)c1Cl` [Ethacrynic acid] (20 µM), the “fold change of Histamine concentration” value was 0.964 (inactive).
As to `C[C@]12CC[C@@H]3c4ccc(O)cc4CC[C@H]3[C@@H]1C[C@@H](O)[C@@H]2O` [Estriol] (20 µM), the “fold change of Histamine concentration” value was 0.888 (inactive).
For the molecule `Cc1cc2cc3c(C)cc(=O)oc3c(C)c2o1` [Trioxsalen] (20 µM), the “fold change of Histamine concentration” value is 1.08 (inactive).
For the molecule `O=C(Nc1cccc2c(=O)cc(-c3nnn[nH]3)oc12)c1ccc(OCCCCc2ccccc2)cc1` [Pranlukast] (20 µM), the “fold change of Histamine concentration” value was 0.986 (inactive).
With `C[N+]1(C)CCC(OC(=O)C(O)(c2ccccc2)C2CCCC2)C1` (centres undefined) [Glycopyrrolate bromide] (20 µM) the figure was 1 (inactive).
For `CC(C)(O)c1ccccc1CC[C@@H](SCC1(CC(=O)O)CC1)c1cccc(/C=C/c2ccc3ccc(Cl)cc3n2)c1` [Montelukast] (20 µM), the “fold change of Histamine concentration” value was 1.07 (inactive).
On to `C[C@@H]1C[C@H]2[C@@H]3C[C@H](F)C4=CC(=O)C=C[C@]4(C)[C@@]3(Cl)[C@@H](O)C[C@]2(C)[C@H]1C(=O)COC(=O)C(C)(C)C` [Clocortolone pivalate] (20 µM), for which the “fold change of Histamine concentration” value is 1.04 (inactive).
In the case of `CCOC(=O)C1=C[C@]2(CC)CCCN3CCc4c(n1c1ccccc41)[C@@H]32` [Vinpocetine] (20 µM), the “fold change of Histamine concentration” value was 0.922 (inactive).
In the case of `Clc1ccccc1C(c1ccccc1)(c1ccccc1)n1ccnc1` [Clotrimazole] (20 µM) it was 0.999 (inactive); in that of `CC(C[N+](C)(C)C)OC(N)=O` (centres undefined) [Bethanechol chloride] (20 µM), 0.98 (inactive); in that of `C=CC(N)CCC(=O)O` (centres undefined) [Vigabatrin hydrochloride] (20 µM), 0.856 (inactive).
With `C=C1C[C@@]23CC[C@H]4[C@@](C)(CCC[C@@]4(C)C(=O)O[C@@H]4O[C@H](CO)[C@@H](O)[C@H](O)[C@H]4O)[C@@H]2CC[C@]1(O[C@@H]1O[C@H](CO)[C@@H](O)[C@H](O)[C@H]1O[C@@H]1O[C@H](CO)[C@@H](O)[C@H](O)[C@H]1O)C3` [Stevioside] (50 µM), the “fold change of Histamine concentration” value is 0.984 (inactive).
Regarding `CCCN(CCC)C(=O)C(CCC(=O)O)NC(=O)c1ccccc1` (centres undefined) [Proglumide] (20 µM), the “fold change of Histamine concentration” value was 0.906 (inactive).
In the case of `CN1CCC(=C2c3ccccc3CC(=O)c3sccc32)CC1` [Ketotifen fumarate] (20 µM), the “fold change of Histamine concentration” value was 0.935 (inactive).
With `Cc1ccc(-c2ncc(Cl)cc2-c2ccc(S(C)(=O)=O)cc2)cn1` [Etoricoxib] (20 µM), the “fold change of Histamine concentration” value is 0.814 (inactive).
Turning to `C[C@@H](O)[C@H]1C(=O)N2C(C(=O)O)=C(S[C@@H]3CN[C@H](C(=O)N(C)C)C3)[C@H](C)[C@H]12` [Meropenem] (20 µM), the “fold change of Histamine concentration” value is 0.214 (active).
With `CC(C)(C)c1ccc(C(O)CCCN2CCC(C(O)(c3ccccc3)c3ccccc3)CC2)cc1` (centres undefined) [Terfenadine] (20 µM) the figure was 0.886 (inactive).
Consider `CC(NN)c1ccccc1` (centres undefined) [Mebanazine] (20 µM), for which the “fold change of Histamine concentration” value is 1.04 (inactive).
As for `OCCN1CCN(CC/C=C2/c3ccccc3Sc3ccc(C(F)(F)F)cc32)CC1` [Flupentixol dihydrochloride cis-(Z)] (20 µM), the “fold change of Histamine concentration” value was 1 (inactive).
In the case of `C#CCN(C)CCCOc1ccc(Cl)cc1Cl` [Clorgyline hydrochloride] (20 µM), the “fold change of Histamine concentration” value was 1.04 (inactive).
As for `CN(C)C(=O)C(CCN1CCC(O)(c2ccc(Cl)cc2)CC1)(c1ccccc1)c1ccccc1` [Loperamide hydrochloride] (20 µM), the “fold change of Histamine concentration” value was 0.935 (inactive).
Consider `CC[N+](CC)(CC(=O)Nc1c(C)cccc1C)Cc1ccccc1` [Denatonium benzoate] (20 µM), for which the “fold change of Histamine concentration” value was 0.934 (inactive).
Take `COc1cc(C)c(/C=C/C(C)=C/C=C/C(C)=C/C(=O)O)c(C)c1C` [Acitretin] (20 µM): the “fold change of Histamine concentration” value was 0.97 (inactive).
As for `Nc1ccn([C@@H]2O[C@H](CO)[C@@H](O)[C@@H]2O)c(=O)n1` [Cytarabine] (20 µM), the “fold change of Histamine concentration” value was 0.975 (inactive).
In the case of `COc1ccc2cc([C@H](C)C(=O)O)ccc2c1` [(S)-Naproxen] (20 µM), the “fold change of Histamine concentration” value was 1.04 (inactive).
As to `COC(=O)Nc1nc2cc(C(=O)c3ccc(F)cc3)ccc2[nH]1` [Flubendazol] (20 µM), the “fold change of Histamine concentration” value is 0.979 (inactive).
`O=C(O)COc1nn(Cc2ccccc2)c2ccccc12` [Bendazac] (20 µM): the “fold change of Histamine concentration” value is 0.954 (inactive).
On to `O=C(O)Cc1ccc(-c2ccccc2)cc1` [Felbinac] (20 µM), for which the “fold change of Histamine concentration” value is 0.921 (inactive).
Take `CCOc1ccc2c(c1)C(C)=CC(C)(C)N2` [Ethoxyquin] (20 µM): the “fold change of Histamine concentration” value is 1.07 (inactive).
On to `CN1CC2c3ccccc3Oc3ccc(Cl)cc3C2C1` (centres undefined) [Asenapine maleate] (20 µM), for which the “fold change of Histamine concentration” value was 0.986 (inactive).
As for `CCOC(=O)OC(C)OC(=O)[C@@H]1N2C(=O)[C@@H](NC(=O)[C@H](N)c3ccccc3)[C@H]2SC1(C)C` (some centres undefined) [Bacampicillin hydrochloride] (20 µM), the “fold change of Histamine concentration” value was 1.02 (inactive).
Consider `CCCOc1ccccc1-c1nc2[nH]nnc2c(=O)[nH]1` [Zaprinast] (20 µM), for which the “fold change of Histamine concentration” value was 0.988 (inactive).
Regarding `CCCCC(O)c1ccccc1` (centres undefined) [Fenipentol] (20 µM), the “fold change of Histamine concentration” value was 0.969 (inactive).
Consider `CN[C@H](CC(C)C)C(=O)N[C@H]1C(=O)N[C@@H](CC(N)=O)C(=O)N[C@H]2C(=O)N[C@H]3C(=O)N[C@H](C(=O)N[C@H](C(=O)O)c4cc(O)cc(O)c4-c4cc3ccc4O)[C@H](O)c3ccc(c(Cl)c3)Oc3cc2cc(c3O[C@@H]2O[C@H](CO)[C@@H](O)[C@H](O)[C@H]2O[C@H]2C[C@](C)(N)[C@H](O)[C@H](C)O2)Oc2ccc(cc2Cl)[C@H]1O` [Vancomycin hydrochloride] (20 µM), for which the “fold change of Histamine concentration” value was 1.07 (inactive).
For `N#Cc1ccc(Oc2ccc3c(c2)COB3O)cc1` [Crisaborole] (20 µM), the “fold change of Histamine concentration” value is 0.998 (inactive).
As to `COc1ccc([C@@H]2Sc3ccccc3N(CCN(C)C)C(=O)[C@@H]2OC(C)=O)cc1` [Diltiazem hydrochloride] (20 µM), the “fold change of Histamine concentration” value is 1.07 (inactive).
